Experiment [1] relates to XIP peptide (Xip251-270) binding. Kind of experiment: XIP fragment 251-270 binding compounds – biochemical, small-molecule microarray, fluorescence 635/667 nm, 0.1 µg/mL protein, primary screen (AID 1182). To be noted: fluorescent protein binding, 635 nm, higher = more signal, called active from +8 up or from −8 down.
In experiment [2] the test system is XIP peptide (Xip251-270). The experiment can be described thus: compounds binding XIP fragment 251-270 – biochemical, small-molecule microarray, fluorescence 635/667 nm, 0.5 µg/mL protein, primary screen (AID 1183). To be noted: fluorescence 635 nm, higher = more signal.
Experiment [3] in a line: blood-stage malaria parasite viability loss – strain 3D7, DAPI fluorescence, 100 nL, primary screen (AID 1184).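 Note: parasites grown inside human red blood cells in medium with human serum.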 To be noted: P. falciparum 3D7 growth, 3 d, higher = more signal.
Experiment [4] deals with Homeobox protein Hox-A13 (Mus musculus) (UniProt Q62424). The experiment can be described thus: disruptors of Hoxa13 oligonucleotide interaction – biochemical, fluorescence polarization, labeled oligonucleotide, primary screen (AID 1185). To be noted: Hoxa13:DNA binding, 15 min, higher = more signal, called active from +8 up or from −8 down. On the technique in general: In fluorescence polarisation assays a small probe gives low polarisation when free and higher when bound to something large.
Sequence of Homeobox protein Hox-A13 (Mus musculus) (Q62424 whole entry, looked up): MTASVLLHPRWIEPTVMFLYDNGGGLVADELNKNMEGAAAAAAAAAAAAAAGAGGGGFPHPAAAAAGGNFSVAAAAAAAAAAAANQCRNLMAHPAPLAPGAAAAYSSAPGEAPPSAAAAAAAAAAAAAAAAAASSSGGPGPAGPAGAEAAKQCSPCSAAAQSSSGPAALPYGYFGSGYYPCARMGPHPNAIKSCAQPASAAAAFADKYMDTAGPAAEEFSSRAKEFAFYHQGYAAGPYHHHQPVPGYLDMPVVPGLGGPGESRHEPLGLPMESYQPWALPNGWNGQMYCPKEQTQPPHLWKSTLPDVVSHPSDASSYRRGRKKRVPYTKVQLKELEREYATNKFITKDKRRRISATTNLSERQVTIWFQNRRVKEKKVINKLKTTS

The source made the active and inactive calls.

On to `C#CCCCON=C1C[C@@H](O)[C@@H](O)[C@@H]2[C@@H]3C(=O)N(Cc4ccccc4)C(=O)[C@@H]3CC[C@H]12`, for which the results for the composite z-score in experiment [1] and in experiment [2] were 0.136 (inactive) and -0.102, respectively. The z-score in experiment [3] is -0.677; in experiment [4] it was -3.05 (inactive).

For the compound `C[C@@H](c1ccccc1)N1C(=O)[C@H]2[C@H]3[C@H](O)[C@H](O)CC(=NNC(=O)OCc4ccccc4)[C@H]3CC[C@H]2C1=O`, the composite z-score in experiment [1] was -0.724 (inactive); in experiment [2], -0.131. Moreover, the z-score in experiment [3] was -0.547; in experiment [4], -5.68 (inactive).

For `CCCNC(=O)OC[C@H]1O[C@H](CCON=C[C@@H](OC)[C@H](C)C=CCC(=O)OC)C=C[C@@H]1Oc1ccc(OC)cc1`, the composite z-score is 0.228 (inactive) in experiment [1] and 0.162 in experiment [2]. The results for the z-score in experiment [3] and in experiment [4] were 0.232 and -5.88 (inactive), respectively.

On to `COC(=O)[C@H](C)NC(=O)CCC1CC(OC(=O)NCCc2ccc(F)cc2)CC2(CCCC(COC(=O)NCCc3ccc(Cl)cc3)O2)O1` (stereo partly drawn), for which the composite z-score was 0.503 (inactive) in experiment [1] and 0.729 in experiment [2]. Further, the z-score in experiment [3] was -1.5; in experiment [4], -2.44 (inactive).

In the case of `COc1ccc(O[C@H]2C=C[C@@H](c3ccccc3)O[C@@H]2COC(=O)CCC(C)=NO[C@@H](C)c2cc(-c3c(C)cc(C)cc3C)no2)cc1`, the composite z-score in experiment [1] was -0.491 (inactive); in experiment [2], -0.782. The z-score in experiment [3] was -0.739; in experiment [4], -0.508 (inactive).

For `CC(CCN1CCc2nc(-c3ccccc3)c(-c3ccccc3)cc2C1)=NOC[C@@H](C)[C@H](OCc1ccccc1)C(C)C`, the composite z-score in experiment [1] is 2.56 (inactive); in experiment [2], -0.445. For the same compound, the z-score in experiment [3] was -0.784; in experiment [4], -0.978 (inactive).

Take `COC(=O)CC=C[C@H](C)[C@@H](OCc1ccccc1Br)C(C)C`: the composite z-score in experiment [1] is 0.864 (inactive); in experiment [2], -0.039. For the same compound, the z-score in experiment [3] was -0.0811; in experiment [4], -0.388 (inactive).

`O=C1[C@H]2[C@H]3[C@H](O)[C@H](O)CC(=NO[C@@H]4O[C@H](CO)[C@@H](O)[C@H](O)[C@H]4O)[C@@H]3CC[C@H]2C(=O)N1Cc1ccccc1`: the values for the composite z-score in experiment [1] and in experiment [2] were 0.0711 (inactive) and 0.216, respectively. For the same compound, the z-score in experiment [3] is -0.165; in experiment [4], 0.638 (inactive).

Turning to `CCOC(=O)[C@H](CC(C)C)NC(=O)CCC1CC(OC(=O)NCCc2ccc(F)cc2)CC2(CCCC(COC(=O)NCc3ccccc3)O2)O1` (stereo partly drawn), the results for the composite z-score in experiment [1] and in experiment [2] were 0.137 (inactive) and 0.461, respectively. Besides, the z-score in experiment [3] is -2.06; in experiment [4], -7.01 (inactive).

In the case of `Cn1c(=O)n2n(c1=O)[C@H]1[C@H](O)[C@@H]3O[C@@H]3C(=NOC[C@@H](O)COCc3ccco3)[C@H]1CC2`, the composite z-score in experiment [1] was 3.04 (inactive); in experiment [2], 0.265. The z-score in experiment [3] is 0.192; in experiment [4], 0.445 (inactive).

Take `COC(=O)[C@@H]1CC[C@H](C)[C@@H](c2ccc(C)cc2)N1C(=O)c1ccc(C=NOC[C@@H](O)COCc2ccco2)cc1`: the results for the composite z-score in experiment [1] and in experiment [2] were -0.484 (inactive) and -1.03, respectively. The z-score in experiment [3] is -2.31; in experiment [4] it was -6.19 (inactive).

In the case of `C[C@@H](c1ccccc1)N1C(=O)[C@H]2[C@H]3[C@H](O)C=CC(=O)[C@@H]3CC[C@H]2C1=O`, the composite z-score is 0.146 (inactive) in experiment [1] and 0.014 in experiment [2]. Besides, the z-score is -0.173 in experiment [3] and -0.308 (inactive) in experiment [4].

With `CCOC(=O)NN=C1C[C@@H](O)[C@@H](O)[C@@H]2[C@@H]3C(=O)N(C4CCCCC4)C(=O)[C@@H]3CC[C@H]12`, the composite z-score was 0.67 (inactive) in experiment [1] and 0.485 in experiment [2]. Also, the z-score is -1.68 in experiment [3] and -1.77 (inactive) in experiment [4].

Regarding `CC(CCN1CCCCc2nc(C)c(C)cc21)=NOC(C)CN1CCCc2nc(C)c(C)cc21` (stereo not drawn), the composite z-score in experiment [1] was 0.829 (inactive); in experiment [2], 0.731. The z-score in experiment [3] was 0.507; in experiment [4], -10.5 (active).

`COc1cccc([C@H]2Oc3ccc(OC)cc3C(=NO[C@H](C)c3cn([C@@H]4COC[C@H]4O)nn3)[C@@H]2O)c1`: the values for the composite z-score in experiment [1] and in experiment [2] were 0.0524 (inactive) and -0.561, respectively. The z-score is -0.866 in experiment [3] and -2.61 (inactive) in experiment [4].

Consider `O=C1[C@H]2[C@H]3[C@H](O)[C@H](O)CC(=NO[C@@H]4O[C@H](CO)[C@@H](O)[C@H](O)[C@H]4O)[C@H]3CC[C@H]2C(=O)N1C1CCCCC1`, for which the composite z-score in experiment [1] was 0.269 (inactive); in experiment [2], 0.653. Besides, the z-score in experiment [3] was 0.418; in experiment [4] it was -4.7 (inactive).

With `COC(=O)CC=C[C@@H](C)[C@H](OC)c1ccccc1Br`, the composite z-score in experiment [1] is -0.575 (inactive); in experiment [2] it was -0.412. Moreover, the z-score in experiment [3] was 0.805; in experiment [4], -0.0487 (inactive).

Regarding `CC(C)CON=C1C[C@@H](O)[C@@H](O)[C@@H]2[C@@H]3C(=O)N([C@@H](C)c4ccccc4)C(=O)[C@@H]3CC[C@H]12`, the composite z-score in experiment [1] is -0.0093 (inactive); in experiment [2], 0.402. Further, the z-score is 0.529 in experiment [3] and 0.0364 (inactive) in experiment [4].

As for `O=C(NN=C1C[C@@H](O)[C@@H](O)[C@@H]2[C@@H]3C(=O)N(c4ccc(F)cc4F)C(=O)[C@@H]3CC[C@@H]12)OCc1ccccc1`, the composite z-score in experiment [1] was -0.269 (inactive); in experiment [2], 0.159. Besides, the z-score in experiment [3] is 0.823; in experiment [4] it was -1.72 (inactive).

With `CC(CCC(=O)OC[C@H]1O[C@H](C#Cc2ccccc2)C=C[C@@H]1Oc1ccc(C)cc1)=NO[C@@H](C)c1cn([C@H](CO)Cc2ccccc2)nn1`, the composite z-score is 0.692 (inactive) in experiment [1] and 0.54 in experiment [2]. In addition, the z-score was -1.02 in experiment [3] and -2.38 (inactive) in experiment [4].

For the compound `CC(C)[C@@H](OCc1ccccc1)[C@H](C)C=NO[C@H](C)c1cn([C@H](CO)Cc2ccccc2)nn1`, the results for the composite z-score in experiment [1] and in experiment [2] were -0.2 (inactive) and 0.353, respectively. Also, the z-score in experiment [3] is 0.325; in experiment [4] it was -4.42 (inactive).

Regarding `O=C1[C@H]2[C@H]3[C@H](O)[C@H](O)CC(=NOC[C@@H](O)COCc4ccco4)[C@H]3CC[C@H]2C(=O)N1Cc1ccc2c(c1)OCO2`, the composite z-score was 0.525 (inactive) in experiment [1] and 0.127 in experiment [2]. Also, the figures for the z-score in experiment [3] and in experiment [4] were 0.436 and -0.743 (inactive), respectively.
